The full ranking holds about 3,200 compounds; the median of “TSA(without NAD+) / Primary screening (TSA) / delta Tm (K)” is about -0.07, and the highest 2% start at about 0.37. The sample holds the highest values, similar compounds and a random draw of the others, so the mix is not that of the screen.

Chain of NAD-dependent deacetylase Sirtuin 1 (Q96EB6 2-747 limits assumed): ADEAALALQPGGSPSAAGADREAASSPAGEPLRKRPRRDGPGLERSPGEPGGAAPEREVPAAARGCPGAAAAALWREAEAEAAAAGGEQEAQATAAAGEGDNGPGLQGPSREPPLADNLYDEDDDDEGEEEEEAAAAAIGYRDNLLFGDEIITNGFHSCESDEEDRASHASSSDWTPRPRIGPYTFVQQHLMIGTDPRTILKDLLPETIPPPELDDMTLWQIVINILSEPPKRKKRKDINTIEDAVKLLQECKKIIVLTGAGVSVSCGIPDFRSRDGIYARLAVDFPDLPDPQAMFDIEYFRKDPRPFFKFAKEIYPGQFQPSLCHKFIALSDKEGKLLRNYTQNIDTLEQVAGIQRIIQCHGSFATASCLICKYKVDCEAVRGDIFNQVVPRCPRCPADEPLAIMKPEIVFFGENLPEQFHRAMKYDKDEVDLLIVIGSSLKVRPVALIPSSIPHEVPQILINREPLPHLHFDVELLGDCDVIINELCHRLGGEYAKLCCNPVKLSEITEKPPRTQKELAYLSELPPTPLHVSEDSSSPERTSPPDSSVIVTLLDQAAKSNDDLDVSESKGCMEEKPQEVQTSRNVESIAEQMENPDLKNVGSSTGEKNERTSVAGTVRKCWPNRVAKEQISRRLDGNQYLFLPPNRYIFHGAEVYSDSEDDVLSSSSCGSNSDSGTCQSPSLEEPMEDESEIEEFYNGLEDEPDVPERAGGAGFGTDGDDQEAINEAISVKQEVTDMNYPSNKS

This assay addresses NAD-dependent deacetylase Sirtuin 1 (human, UniProt Q96EB6). The assay can be described thus: primary screen, delta tm. As to conditions: 10 µM. Further details: single well (n = 1). Summed up:
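Thermal shift of Sirtuin 1 measured without NAD+, compound at 10 µM (n = 1); value is ΔTm, with hits defined as ΔTm > 0.45 K or < −1.5 K. Hits retested at 5, 10, 20 µM (n = 4) and counterscreened on bovine carbonic anhydrase and ABL1 SH2 domain.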
Take `CCCOC(=O)c1ccc(NC(=O)c2cccc(S(=O)(=O)N(C)c3ccc(OC)cc3)c2)cc1`: the “TSA(without NAD+) / Primary screening (TSA) / delta Tm (K)” value is 0.35 K. Turning to `CN(Cc1nc2ccccc2s1)C(=O)CSc1nnc(CC2CCS(=O)(=O)C2)o1` (centres unmarked), the “TSA(without NAD+) / Primary screening (TSA) / delta Tm (K)” value is recorded as -0.13 K. Under `CN(c1cccc(Cl)c1)S(=O)(=O)c1cccc(C(=O)Nc2cc(C(N)=O)cc(C(N)=O)c2)c1` stands 0.15 K; under `CC(=O)N1N=C(c2ccccc2)CC1c1ccc(Br)cc1` (centres unmarked), -0.02 K; under `O=C(CCSc1ncccn1)Nc1c(Cl)cccc1Cl`, -0.04 K.

Take `Oc1ccccc1/C=N/c1ccccc1O`: the “TSA(without NAD+) / Primary screening (TSA) / delta Tm (K)” value was -0.13 K. For `COc1ccc(CNC(=S)NC2CCCCC2)cc1OC` the value was -0.23 K; for `CN(c1cccc(Cl)c1)S(=O)(=O)c1cccc(C(=O)Nc2sccc2C(N)=O)c1`, 0.18 K. Under `COc1cccc(NC(=S)Nc2cccc(S(=O)(=O)N(C)c3ccccc3)c2)c1` stands -0.03 K; under `CSc1cccc(NC(=O)c2cccc(S(=O)(=O)N(C)c3ccc(C)cc3)c2)c1`, 0.35 K. On to `O=C1/C(=C/c2ccc(Br)cc2F)Cc2c(O)cccc21`, for which the “TSA(without NAD+) / Primary screening (TSA) / delta Tm (K)” value is -0.03 K.

With `COc1ccc(Br)cc1/C=C1/COc2ccccc2C1=O`, the “TSA(without NAD+) / Primary screening (TSA) / delta Tm (K)” value is listed as -0.03 K.

In the case of `CC(CN1CCOCC1)NC(=O)C(Cc1ccccc1)n1cnnn1` (centres unmarked), the “TSA(without NAD+) / Primary screening (TSA) / delta Tm (K)” value came out at -0.23 K. For `CCCOc1ccc(C(=O)C2=C(O)C(=O)N(CCCN3CCOCC3)C2c2ccccc2F)cc1` (centres unmarked) the value was -0.27 K.

As to `O=S1(=O)CCC(N2CCN(c3ncnc4c3oc3ccccc34)CC2)C1` (centres unmarked), the “TSA(without NAD+) / Primary screening (TSA) / delta Tm (K)” value is -0.11 K. Under `Cc1ccc(C23CC4CC(CC(C(=O)OC(C)C(=O)Nc5ccc(S(N)(=O)=O)cc5)(C4)C2)C3)cc1C` (centres unmarked) stands 0.48 K; under `Cc1ccc(N(C)S(=O)(=O)c2cccc(C(N)=O)c2)cc1`, -0.11 K; under `c1ccc(-c2[nH]c3c(ccc4ccccc43)c2-c2ccccc2)cc1`, 0.52 K. Regarding `COc1ccc(N(C)S(=O)(=O)c2cccc(C(=O)Nc3ccc(Cl)cc3)c2)cc1`, the “TSA(without NAD+) / Primary screening (TSA) / delta Tm (K)” value worked out at 0.36 K. For `NC(=O)C1CCN(c2ncnc3c2c(-c2ccccc2)cn3-c2cccc(C(F)(F)F)c2)CC1` the value was -0.07 K. Under `COc1ccc(C(=O)C2=C(O)C(=O)N(CCCN3CCOCC3)C2c2ccccc2)cc1C` (centres unmarked) stands 0.06 K. For `Cc1ccc([N+](=O)[O-])cc1S(=O)(=O)Nc1ccc(C(=O)OC(C)C(=O)NC23CC4CC(CC(C4)C2)C3)cc1` (centres unmarked) the value was 0.86 K; for `c1ccc(-c2[nH]c3ccccc3c2-c2ccccc2)cc1`, 0.45 K; for `COc1ccc(NC(=O)CSc2nnc(Nc3ccc(SC(F)F)cc3)s2)cc1OC`, 0.73 K. As to `NC(=O)COC(=O)c1ccc(OCC(=O)Nc2cccc(C(F)(F)F)c2)cc1`, the “TSA(without NAD+) / Primary screening (TSA) / delta Tm (K)” value is -0.02 K.

As to `O=C1/C(=C/c2ccccc2)Oc2cc(O)ccc21`, the “TSA(without NAD+) / Primary screening (TSA) / delta Tm (K)” value stood at 0.08 K. Under `Cc1ccc(S(=O)(=O)N2CCN(C(=O)CSc3nnc(NCc4ccco4)s3)CC2)cc1` stands 0.16 K; under `O=C(C1=C(O)C(=O)N(CCCN2CCOCC2)C1c1ccco1)c1ccc(F)cc1` (centres unmarked), -0.08 K; under `Cc1ccc2nc(-c3ccc(NC(=O)C(C)Cl)cc3)sc2c1` (centres unmarked), 0.22 K.
